According to PubChem BioAssay (NCI):
This is part of a sample that, as a whole, favours compounds with a hit. Of some 83,000 tested, about 20% had one in any assay.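 The endpoint reported here, percent growth, reads 100 for growth as untreated, 0 for no net growth and -100 for all cells dead.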 Calls of active or inactive are those of the source. The calls were made as follows: active = growth percent below 10; inactive = the rest.

Each molecule was assayed on MDA-MB-231 breast (assay: NCI-60 one-dose screen, 48 h (100 = growth as untreated, 0 = no growth, -100 = all killed)). Conditions: 10 µM unless noted.
With COc1cc(-c2csc(NC(=O)Nc3ccc(Cl)cc3)n2)cc(OC)c1OC the growth was 45.5% (inactive).
For N#CCNc1ccc(C(=O)O)cc1, the growth was 104% (inactive).
CCOC(=O)c1ccc(Nc2ncnc3ccc(NC(=O)c4ccccc4)cc23)cc1 was tested, and the growth was 98.2% (inactive).
COC(=O)/C=C/c1cc(OC(C)=O)c2c(c1)C(C(=O)OC)C(c1ccc(OC(C)=O)c(OC(C)=O)c1)O2 (configuration not stated) was tested, and the growth was 16.4% (inactive).

Each molecule was assayed on RXF 393 renal in the same assay as above. Conditions: 10 µM unless noted.
In the case of O=C1CC(c2ccc(O)c(O)c2)Oc2cc(O)c([C@@H]3O[C@H](CO)[C@@H](O)[C@H](O)[C@H]3O)c(O)c21 (some centres not stated), the growth is reported as 103% (inactive).
O=C(NCc1ccccc1)c1ccc2c(c1)NC(=O)[C@@H]1CCCN21 was tested, and the growth was 109% (inactive).
In the case of CCc1ccc(OCc2ccccc2C(=O)Nc2ccc3nc(C)cc(N)c3c2)cc1, the growth is reported as -84.5% (active).
In the case of CSc1cccc(NC(=O)Nc2nc3c(C)cccc3s2)c1, the growth is reported as 104% (inactive).
For COC(=O)[C@]1(C)CCC[C@]2(C)[C@H]3C[C@H]4C(C(C)C)=C[C@]3(CC[C@H]21)[C@@H]1C(=O)N(CCC#N)C(=O)[C@@H]14, the growth was 86.7% (inactive).
With CC1=C(CCCOC(=O)NCCCl)C2=C(C)C3(CC3)[C@@](C)(O)C(=O)C2=C1 the growth was -69.2% (active).
With COc1ccc2[nH]c(-c3ccccc3)c(C=C(C#N)C#N)c2c1 the growth was 22.4% (inactive).
For Cc1nn(-c2ccc(-c3ccc(OC(F)(F)F)cc3)cc2)c2nc(-c3ccccc3)nc(N)c12, the growth was 104% (inactive).
For O=S(=O)(O)c1ccc(N=NSc2ccc3ccccc3c2)cc1, the growth was 117% (inactive).
With O=c1c2ccccc2n(CC(O)CN2CCCC2)c2c(Br)cccc12 (configuration not stated) the growth was 98.9% (inactive).
CS(=O)(=O)O[C@@H]1C(=O)N(c2cc3c4ccccc4ccc3c3ccccc23)[C@H]1c1ccc(F)cn1 was tested, and the growth was 18.6% (inactive).
In the case of CC(C)(C)c1nn(-c2ccccc2)c2c1COCN2Cc1ccc(Cl)cc1, the growth is reported as 100% (inactive).
With Cc1cc(NC(=O)CNc2nc(Oc3ccc(F)cc3)nc(-c3ccc(F)cc3)n2)ccc1Cl the growth was 92.7% (inactive).
In the case of CC(=O)c1cc2c(N)c(C(=O)Nc3ccccn3)sc2nc1C, the growth is reported as 86.4% (inactive).
CCOC(=O)c1sc(/N=C2\NC(=O)/C(=C/c3ccc(N4CCN(C)CC4)cc3)S2)nc1C was tested, and the growth was 112% (inactive).
With O=C(/C(=C/c1ccc([N+](=O)[O-])cc1)SCc1ccc(F)cc1)c1ccc(Cl)cc1 the growth was 93.4% (inactive).
With Cc1cnc(-c2ccc(-c3ccc(NC(=O)Nc4c(F)cc(F)cc4F)cc3F)c3c2C(=O)NC3)[nH]1 the growth was 21.5% (inactive).
With COc1ccc(Nc2cc(NC(=O)CNc3cc(OC)c(Cl)c(OC)c3Cl)ncn2)cc1 the growth was 86.7% (inactive).
With Nc1n[nH]c2cccc(C#Cc3cccc(NC(=O)c4cc(N5CCOCC5)cc(C(F)(F)F)c4)c3)c12 the growth was 38.7% (inactive).
For CC(C)(C)CC(C)(C)Cc1ccc(OCCOCC[N+](C)(C)Cc2ccccc2)cc1, the growth was 16.5% (inactive).
For CCOCc1cc(C(C)(C)C)ccc1O, the growth was 109% (inactive).
C=C1C(=O)O[C@H]2[C@H]1CC/C(COC(=O)Nc1nc3ccccc3[nH]1)=C\CC[C@@]1(C)O[C@@H]21 was tested, and the growth was 30.6% (inactive).
With C=C(C)[C@@H]1CC[C@]2(C(=O)n3ccnc3)CC[C@]3(C)[C@H](CC[C@@H]4[C@@]5(C)CCCNC(C)(C)[C@@H]5CC[C@]43C)[C@@H]12 the growth was 10.8% (inactive).
In the case of C=C(C)[C@@H]1CC[C@]2(C(=O)O)CC[C@]3(C)[C@H](CC[C@@H]4[C@@]5(C)C[C@@H](CC#Cc6ccccc6C)C(=O)C(C)(C)[C@@H]5CC[C@]43C)[C@@H]12, the growth is reported as 51.8% (inactive).
With Clc1ccc2c(NCCCNC3CCCCC3)ccnc2c1 the growth was 82.6% (inactive).
In the case of CN(C)C(CNc1oc(-c2cccc3ccccc23)nc1C#N)c1ccco1 (configuration not stated), the growth is reported as 99.3% (inactive).
For c1cc(CNC23CC4CC(CC(C4)C2)C3)cc(C[N+](Cc2cccc(CNC34CC5CC(CC(C5)C3)C4)c2)(Cc2cccc(CNC34CC5CC(CC(C5)C3)C4)c2)Cc2cccc(CNC34CC5CC(CC(C5)C3)C4)c2)c1 (configuration not stated), the growth was 4.56% [42 µM] (active).
In the case of O=C1CCc2ccccc2N1, the growth is reported as 111% (inactive).
Cc1cnc(SCc2ccc(Cl)cc2Cl)nc1Nc1ccc(Cl)c(Cl)c1 was tested, and the growth was 97.4% (inactive).
COc1cc(C2=NN(C(C)=O)C(c3cccc(Nc4ccnc5cc(C(F)(F)F)ccc45)c3)C2)cc(OC)c1OC (configuration not stated) was tested, and the growth was 55.3% (inactive).
With CCOC(=O)c1c(-c2ccc(O)cc2)c(C#N)c2c(C#N)c(N)nn2c1N the growth was 76.2% (inactive).
In the case of CN(C)CCCn1c2c(c3cc(-c4ccco4)ccc3c1=O)C(=O)c1ccccc1-2, the growth is reported as 75.5% (inactive).
In the case of Nc1cc(N)c(S(=O)(=O)O)cc1N=Nc1cc([N+](=O)[O-])ccc1O, the growth is reported as 103% (inactive).
COc1cc(/C=N/Nc2nc(-c3ccc(F)cc3)c(C#N)c(N3CCOCC3)n2)ccc1O was tested, and the growth was -0.23% (active).
COc1cc(-c2csc(NC(=O)Nc3ccc(Cl)cc3)n2)cc(OC)c1OC was tested, and the growth was 23.4% (inactive).
With N#CCNc1ccc(C(=O)O)cc1 the growth was 101% (inactive).
CCOC(=O)c1ccc(Nc2ncnc3ccc(NC(=O)c4ccccc4)cc23)cc1 was tested, and the growth was 80.7% (inactive).
With COC(=O)/C=C/c1cc(OC(C)=O)c2c(c1)C(C(=O)OC)C(c1ccc(OC(C)=O)c(OC(C)=O)c1)O2 (configuration not stated) the growth was 28.7% (inactive).
